From PMC11006913
Where a chain is given by its changes, count along the chain named.

Legend:
Assay in all cases: PBM; 200 nM protein, PBS
Settings in all cases: dsDNA, one strand shown
SIX6 [1] = target: T1, SIX6 (Homo sapiens, UniProt O95475 114-200, L167I)
T1 sequence: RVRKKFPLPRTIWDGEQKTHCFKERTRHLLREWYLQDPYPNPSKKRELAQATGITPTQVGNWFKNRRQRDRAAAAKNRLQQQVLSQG

SIX6 [2] = target: T2, SIX6 (Homo sapiens, UniProt O95475 114-200, L143V)
T2 sequence: T1 sequence with L30V, I54L

SIX6 [3] = target: T3, SIX6 (Homo sapiens, UniProt O95475 114-200, H141N)
T3 sequence: T1 sequence with H28N, I54L

SIX6 [4] = target: T4, SIX6 (Homo sapiens, UniProt O95475 114-200, T165P)
T4 sequence: T1 sequence with T52P, I54L

SIX6 [5] = target: T5, SIX6 (Homo sapiens, UniProt O95475 114-200, L167M)
T5 sequence: T1 sequence with I54M

SIX6 [6] = target: T6, SIX6 (Homo sapiens, UniProt O95475 114-200, L143M)
T6 sequence: T1 sequence with L30M, I54L

SIX6 [7] = target: T7, SIX6 (Homo sapiens, UniProt O95475 114-200, L143I)
T7 sequence: T1 sequence with L30I, I54L

SIX6 [8] = target: T8, SIX6 (Homo sapiens, UniProt O95475 114-200, T165G)
T8 sequence: T1 sequence with T52G, I54L

SIX6 [9] = target: T9, SIX6 (Homo sapiens, UniProt O95475 114-200, T139Q)
T9 sequence: T1 sequence with T26Q, I54L

SIX6 [10] = target: T10, SIX6 (Homo sapiens, UniProt O95475 114-200, T165A)
T10 sequence: T1 sequence with T52A, I54L

SIX6 [11] = target: T11, SIX6 (Homo sapiens, UniProt O95475 114-200, L167V)
T11 sequence: T1 sequence with I54V

SIX6 [12] = target: T12, SIX6 (Homo sapiens, UniProt O95475 114-200)
T12 sequence: T1 sequence with I54L

SIX6 [13] = target: T13, SIX6 (Homo sapiens, UniProt O95475 114-200, T165I)
T13 sequence: T1 sequence with T52I, I54L

Row | Sequence | binding signal (SIX6 [1]) | binding signal (SIX6 [2]) | binding signal (SIX6 [3]) | binding signal (SIX6 [4]) | binding signal (SIX6 [5]) | binding signal (SIX6 [6]) | binding signal (SIX6 [7]) | binding signal (SIX6 [8]) | binding signal (SIX6 [9]) | binding signal (SIX6 [10]) | binding signal (SIX6 [11]) | binding signal (SIX6 [12]) | binding signal (SIX6 [13])
1 | CCGCAGCG | 8.92 upbm affinity estimate (log intensity, higher = more binding, comparable within an allelic series) | 8.95 upbm affinity estimate (log intensity, higher = more binding, comparable within an allelic series) | 8.92 upbm affinity estimate (log intensity, higher = more binding, comparable within an allelic series) | 9.03 upbm affinity estimate (log intensity, higher = more binding, comparable within an allelic series) | 8.98 upbm affinity estimate (log intensity, higher = more binding, comparable within an allelic series) | 8.95 upbm affinity estimate (log intensity, higher = more binding, comparable within an allelic series) | 8.96 upbm affinity estimate (log intensity, higher = more binding, comparable within an allelic series) | 8.86 upbm affinity estimate (log intensity, higher = more binding, comparable within an allelic series) | 8.88 upbm affinity estimate (log intensity, higher = more binding, comparable within an allelic series) | 8.92 upbm affinity estimate (log intensity, higher = more binding, comparable within an allelic series) | 8.99 upbm affinity estimate (log intensity, higher = more binding, comparable within an allelic series) | 8.96 upbm affinity estimate (log intensity, higher = more binding, comparable within an allelic series) | 8.92 upbm affinity estimate (log intensity, higher = more binding, comparable within an allelic series)
2 | CTGTATCA | 11.2 upbm affinity estimate (log intensity, higher = more binding, comparable within an allelic series) | 10.3 upbm affinity estimate (log intensity, higher = more binding, comparable within an allelic series) | 11.2 upbm affinity estimate (log intensity, higher = more binding, comparable within an allelic series) | 9.69 upbm affinity estimate (log intensity, higher = more binding, comparable within an allelic series) | 10.6 upbm affinity estimate (log intensity, higher = more binding, comparable within an allelic series) | 10.9 upbm affinity estimate (log intensity, higher = more binding, comparable within an allelic series) | 10.3 upbm affinity estimate (log intensity, higher = more binding, comparable within an allelic series) | 11.1 upbm affinity estimate (log intensity, higher = more binding, comparable within an allelic series) | 11.1 upbm affinity estimate (log intensity, higher = more binding, comparable within an allelic series) | 11.1 upbm affinity estimate (log intensity, higher = more binding, comparable within an allelic series) | 10.9 upbm affinity estimate (log intensity, higher = more binding, comparable within an allelic series) | 10.9 upbm affinity estimate (log intensity, higher = more binding, comparable within an allelic series) | 10.9 upbm affinity estimate (log intensity, higher = more binding, comparable within an allelic series)
3 | AGCTCCGC | 9.05 upbm affinity estimate (log intensity, higher = more binding, comparable within an allelic series) | 8.96 upbm affinity estimate (log intensity, higher = more binding, comparable within an allelic series) | 8.98 upbm affinity estimate (log intensity, higher = more binding, comparable within an allelic series) | 8.97 upbm affinity estimate (log intensity, higher = more binding, comparable within an allelic series) | 8.95 upbm affinity estimate (log intensity, higher = more binding, comparable within an allelic series) | 9.08 upbm affinity estimate (log intensity, higher = more binding, comparable within an allelic series) | 9.04 upbm affinity estimate (log intensity, higher = more binding, comparable within an allelic series) | 9.04 upbm affinity estimate (log intensity, higher = more binding, comparable within an allelic series) | 8.99 upbm affinity estimate (log intensity, higher = more binding, comparable within an allelic series) | 8.94 upbm affinity estimate (log intensity, higher = more binding, comparable within an allelic series) | 9.1 upbm affinity estimate (log intensity, higher = more binding, comparable within an allelic series) | 8.9 upbm affinity estimate (log intensity, higher = more binding, comparable within an allelic series) | 9.01 upbm affinity estimate (log intensity, higher = more binding, comparable within an allelic series)
4 | CAGTGGCC | 8.99 upbm affinity estimate (log intensity, higher = more binding, comparable within an allelic series) | 8.9 upbm affinity estimate (log intensity, higher = more binding, comparable within an allelic series) | 8.99 upbm affinity estimate (log intensity, higher = more binding, comparable within an allelic series) | 9.04 upbm affinity estimate (log intensity, higher = more binding, comparable within an allelic series) | 8.93 upbm affinity estimate (log intensity, higher = more binding, comparable within an allelic series) | 8.95 upbm affinity estimate (log intensity, higher = more binding, comparable within an allelic series) | 8.95 upbm affinity estimate (log intensity, higher = more binding, comparable within an allelic series) | 9.02 upbm affinity estimate (log intensity, higher = more binding, comparable within an allelic series) | 8.99 upbm affinity estimate (log intensity, higher = more binding, comparable within an allelic series) | 8.94 upbm affinity estimate (log intensity, higher = more binding, comparable within an allelic series) | 9.05 upbm affinity estimate (log intensity, higher = more binding, comparable within an allelic series) | 8.95 upbm affinity estimate (log intensity, higher = more binding, comparable within an allelic series) | 8.94 upbm affinity estimate (log intensity, higher = more binding, comparable within an allelic series)
5 | GATATCCC | 11.1 upbm affinity estimate (log intensity, higher = more binding, comparable within an allelic series) | 10.2 upbm affinity estimate (log intensity, higher = more binding, comparable within an allelic series) | 11.1 upbm affinity estimate (log intensity, higher = more binding, comparable within an allelic series) | 9.49 upbm affinity estimate (log intensity, higher = more binding, comparable within an allelic series) | 10.8 upbm affinity estimate (log intensity, higher = more binding, comparable within an allelic series) | 11 upbm affinity estimate (log intensity, higher = more binding, comparable within an allelic series) | 10.2 upbm affinity estimate (log intensity, higher = more binding, comparable within an allelic series) | 11.2 upbm affinity estimate (log intensity, higher = more binding, comparable within an allelic series) | 11.1 upbm affinity estimate (log intensity, higher = more binding, comparable within an allelic series) | 11 upbm affinity estimate (log intensity, higher = more binding, comparable within an allelic series) | 11 upbm affinity estimate (log intensity, higher = more binding, comparable within an allelic series) | 11 upbm affinity estimate (log intensity, higher = more binding, comparable within an allelic series) | 11 upbm affinity estimate (log intensity, higher = more binding, comparable within an allelic series)
6 | CTCGATAC | 10.6 upbm affinity estimate (log intensity, higher = more binding, comparable within an allelic series) | 10 upbm affinity estimate (log intensity, higher = more binding, comparable within an allelic series) | 10.6 upbm affinity estimate (log intensity, higher = more binding, comparable within an allelic series) | 9.7 upbm affinity estimate (log intensity, higher = more binding, comparable within an allelic series) | 10.2 upbm affinity estimate (log intensity, higher = more binding, comparable within an allelic series) | 10.6 upbm affinity estimate (log intensity, higher = more binding, comparable within an allelic series) | 10.1 upbm affinity estimate (log intensity, higher = more binding, comparable within an allelic series) | 10.8 upbm affinity estimate (log intensity, higher = more binding, comparable within an allelic series) | 10.8 upbm affinity estimate (log intensity, higher = more binding, comparable within an allelic series) | 10.6 upbm affinity estimate (log intensity, higher = more binding, comparable within an allelic series) | 10.4 upbm affinity estimate (log intensity, higher = more binding, comparable within an allelic series) | 10.6 upbm affinity estimate (log intensity, higher = more binding, comparable within an allelic series) | 10.5 upbm affinity estimate (log intensity, higher = more binding, comparable within an allelic series)
